In PubChem BioAssay one finds viability data, which are given here for 18 compounds.

SMILES strings stand for the structures. Calls of active or inactive are those of the source.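 How the source made its calls: active means normalized viability below 100% at a tested concentration; inactive means the rest.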

What is called viability is a read-out of living cells in per cent, often relative to untreated cells.

The first assay is described as follows: drug combination growth inhibition, ovarian cancer – cell-based, oncology-focused library, rucaparib conditional, profiling panel (AID 1508598). Conditions: patient-derived ovarian cancer cells, CellTiter-Glo viability, 144 h; at 0.0195 µM; OCI-P5x cells; with rucaparib 20 µM; hits give low values; 100% = cells with rucaparib alone. A general note: In ATP-based viability assays light output follows the ATP content of the culture.
Consider `N[C@@H]1CCCN(c2c(/C=C3\SC(=O)NC3=O)cccc2-c2ccccc2)C1`, for which the viability was 96.9% (active).
For the compound `C[C@@H]1C[C@H]2[C@@H]3CCC4=CC(=O)C=C[C@]4(C)[C@]3(F)[C@H](O)C[C@]2(C)[C@]1(O)C(=O)CO`, the viability was 108% (inactive).
With `Cc1cc2c(C(=O)NC[C@H](C)c3ccccc3)c(O)c(O)cc2c(O)c1-c1c(C)cc2c(C(=O)NC[C@H](C)c3ccccc3)c(O)c(O)cc2c1O`, the viability was 102% (inactive).
For the compound `Nc1nc(F)nc2c1ncn2[C@H]1O[C@H](CO)[C@@H](O)[C@@H]1O`, the viability is 97.4% (active).
On to `COc1cccc2c1C(=O)c1c(O)c3c(c(O)c1C2=O)C[C@@](O)(C(=O)CO)C[C@H]3O[C@H]1C[C@H](N)[C@@H](O)[C@H](C)O1`, for which the viability is 92% (active).
`C=C1/C(=C/C=C2\CCC[C@@]3(C)[C@H]2CC[C@H]3[C@H](C)/C=C/[C@@H](C)C(C)C)C[C@H](O)C[C@@H]1O`: the viability is 102% (inactive).
As to `CO[C@H]1C[C@H]2CC[C@@H](C)[C@@](O)(O2)C(=O)C(=O)N2CCCC[C@H]2C(=O)O[C@H]([C@H](C)C[C@@H]2CC[C@H](OP(C)(C)=O)[C@H](OC)C2)CC(=O)[C@H](C)/C=C(\C)[C@@H](O)[C@@H](OC)C(=O)[C@H](C)C[C@H](C)/C=C/C=C/C=C/1C`, the viability was 76.4% (active).
On to `C=CCNC1=C2C[C@@H](C)C[C@H](OC)[C@H](O)[C@@H](C)/C=C(\C)[C@H](OC(N)=O)[C@@H](OC)/C=C\C=C(\C)C(=O)NC(=CC1=O)C2=O`, for which the viability is 119% (inactive).
On the same count and under the same terms, next, `CC[C@]1(O)C[C@@H]2CN(CCc3c([nH]c4ccccc34)[C@@](C(=O)OC)(c3cc4c(cc3OC)N(C=O)[C@@H]3C45CCN4CC=C[C@](CC)([C@H]45)[C@H](OC(C)=O)[C@]3(O)C(=O)OC)C2)C1` (stereo partly specified): 70.6% (active); `COc1cccc2c1C(=O)c1c(O)c3c(c(O)c1C2=O)C[C@@](O)(C(C)=O)C[C@H]3O[C@H]1C[C@H](N)[C@H](O)[C@H](C)O1`: 84.2% (active).
Consider `CCOc1ccc(Cc2cc([C@@H]3O[C@H](CO)[C@@H](O)[C@H](O)[C@@H]3O)ccc2Cl)cc1`, for which the viability is 101% (inactive).
As for `CC(=O)[C@]1(O)Cc2c(O)c3c(c(O)c2[C@H](O[C@H]2C[C@H](N)[C@H](O)[C@H](C)O2)C1)C(=O)c1ccccc1C3=O`, the viability was 74% (active).
Consider `CCC1=CC2CN(C1)Cc1c([nH]c3ccccc13)[C@@](C(=O)OC)(c1cc3c(cc1OC)N(C)[C@H]1[C@@](O)(C(=O)OC)[C@H](OC(C)=O)[C@]4(CC)C=CCN5CC[C@@]31[C@H]54)C2` (stereo partly specified), for which the viability was 50.5% (active).
Consider `CC(=O)O[C@H]1C(=O)[C@@]2(C)C([C@H](OC(=O)c3ccccc3)[C@]3(O)C[C@H](OC(=O)[C@H](O)[C@@H](NC(=O)c4ccccc4)c4ccccc4)C(C)=C1C3(C)C)[C@]1(OC(C)=O)CO[C@@H]1C[C@H]2O` (stereo partly specified), for which the viability is 63.2% (active).
Consider `CO[C@H]1C[C@H]2CC[C@@H](C)[C@@](O)(O2)C(=O)C(=O)N2CCCC[C@H]2C(=O)O[C@H]([C@H](C)C[C@@H]2CC[C@H](OC(=O)C(C)(CO)CO)[C@H](OC)C2)CC(=O)[C@H](C)/C=C(\C)[C@@H](O)[C@@H](OC)C(=O)[C@H](C)C[C@H](C)/C=C/C=C/C=C/1C`, for which the viability was 71% (active).
Take `CO[C@H]1/C=C\C=C(\C)C(=O)NC2=CC(=O)C(NCCN(C)C)=C(C[C@@H](C)C[C@H](OC)[C@H](O)[C@@H](C)/C=C(\C)[C@@H]1OC(N)=O)C2=O`: the viability is 50.4% (active).
Still for that read-out and setting: the figure for `CC(C)(C(=O)NCC(F)(F)C(F)(F)F)C(=O)N[C@H]1C(=O)Nc2ccccc2-c2ccccc21` is 85.5% (active).
As to `CC1(C)O[C@@H]2C[C@H]3[C@@H]4CCC5=CC(=O)C=C[C@]5(C)[C@]4(F)[C@H](O)C[C@]3(C)[C@@]2(C(=O)CO)O1`, the viability was 92.8% (active).

Staying with this assay, now noted: patient-derived ovarian cancer cells, CellTiter-Glo viability, 144 h; at 0.0195 µM; OCI-P5x cells; without rucaparib; hits give low values.
For `N[C@@H]1CCCN(c2c(/C=C3\SC(=O)NC3=O)cccc2-c2ccccc2)C1`, the viability is 111% (inactive).
Still for that read-out and setting: the figure for `C[C@@H]1C[C@H]2[C@@H]3CCC4=CC(=O)C=C[C@]4(C)[C@]3(F)[C@H](O)C[C@]2(C)[C@]1(O)C(=O)CO` is 114% (inactive); for `Cc1cc2c(C(=O)NC[C@H](C)c3ccccc3)c(O)c(O)cc2c(O)c1-c1c(C)cc2c(C(=O)NC[C@H](C)c3ccccc3)c(O)c(O)cc2c1O` it is 91.3% (active); for `Nc1nc(F)nc2c1ncn2[C@H]1O[C@H](CO)[C@@H](O)[C@@H]1O` it is 113% (inactive).
For `COc1cccc2c1C(=O)c1c(O)c3c(c(O)c1C2=O)C[C@@](O)(C(=O)CO)C[C@H]3O[C@H]1C[C@H](N)[C@@H](O)[C@H](C)O1`, the viability is 54.5% (active).
`C=C1/C(=C/C=C2\CCC[C@@]3(C)[C@H]2CC[C@H]3[C@H](C)/C=C/[C@@H](C)C(C)C)C[C@H](O)C[C@@H]1O`: the viability is 102% (inactive).
On the same count and under the same terms, the figure for `CO[C@H]1C[C@H]2CC[C@@H](C)[C@@](O)(O2)C(=O)C(=O)N2CCCC[C@H]2C(=O)O[C@H]([C@H](C)C[C@@H]2CC[C@H](OP(C)(C)=O)[C@H](OC)C2)CC(=O)[C@H](C)/C=C(\C)[C@@H](O)[C@@H](OC)C(=O)[C@H](C)C[C@H](C)/C=C/C=C/C=C/1C` is 63% (active); for `C=CCNC1=C2C[C@@H](C)C[C@H](OC)[C@H](O)[C@@H](C)/C=C(\C)[C@H](OC(N)=O)[C@@H](OC)/C=C\C=C(\C)C(=O)NC(=CC1=O)C2=O` it is 115% (inactive).
Turning to `CC[C@]1(O)C[C@@H]2CN(CCc3c([nH]c4ccccc34)[C@@](C(=O)OC)(c3cc4c(cc3OC)N(C=O)[C@@H]3C45CCN4CC=C[C@](CC)([C@H]45)[C@H](OC(C)=O)[C@]3(O)C(=O)OC)C2)C1` (stereo partly specified), the viability is 25.9% (active).
For `COc1cccc2c1C(=O)c1c(O)c3c(c(O)c1C2=O)C[C@@](O)(C(C)=O)C[C@H]3O[C@H]1C[C@H](N)[C@H](O)[C@H](C)O1`, the viability was 43% (active).
The same measure, in the same setting: next, `CCOc1ccc(Cc2cc([C@@H]3O[C@H](CO)[C@@H](O)[C@H](O)[C@@H]3O)ccc2Cl)cc1`: 107% (inactive); `CC(=O)[C@]1(O)Cc2c(O)c3c(c(O)c2[C@H](O[C@H]2C[C@H](N)[C@H](O)[C@H](C)O2)C1)C(=O)c1ccccc1C3=O`: 36.9% (active).
With `CCC1=CC2CN(C1)Cc1c([nH]c3ccccc13)[C@@](C(=O)OC)(c1cc3c(cc1OC)N(C)[C@H]1[C@@](O)(C(=O)OC)[C@H](OC(C)=O)[C@]4(CC)C=CCN5CC[C@@]31[C@H]54)C2` (stereo partly specified), the viability was 16.3% (active).
For the compound `CC(=O)O[C@H]1C(=O)[C@@]2(C)C([C@H](OC(=O)c3ccccc3)[C@]3(O)C[C@H](OC(=O)[C@H](O)[C@@H](NC(=O)c4ccccc4)c4ccccc4)C(C)=C1C3(C)C)[C@]1(OC(C)=O)CO[C@@H]1C[C@H]2O` (stereo partly specified), the viability was 16.9% (active).
On the same count and under the same terms, the figure for `CO[C@H]1C[C@H]2CC[C@@H](C)[C@@](O)(O2)C(=O)C(=O)N2CCCC[C@H]2C(=O)O[C@H]([C@H](C)C[C@@H]2CC[C@H](OC(=O)C(C)(CO)CO)[C@H](OC)C2)CC(=O)[C@H](C)/C=C(\C)[C@@H](O)[C@@H](OC)C(=O)[C@H](C)C[C@H](C)/C=C/C=C/C=C/1C` is 58.4% (active); for `CO[C@H]1/C=C\C=C(\C)C(=O)NC2=CC(=O)C(NCCN(C)C)=C(C[C@@H](C)C[C@H](OC)[C@H](O)[C@@H](C)/C=C(\C)[C@@H]1OC(N)=O)C2=O` it is 17.3% (active); for `CC(C)(C(=O)NCC(F)(F)C(F)(F)F)C(=O)N[C@H]1C(=O)Nc2ccccc2-c2ccccc21` it is 90.2% (active).
Regarding `CC1(C)O[C@@H]2C[C@H]3[C@@H]4CCC5=CC(=O)C=C[C@]5(C)[C@]4(F)[C@H](O)C[C@]3(C)[C@@]2(C(=O)CO)O1`, the viability is 107% (inactive).
